# Tgondii IFNg = blocks Toxoplasma gondii growth in the presence of IFN-gamma; Toxoplasma gondii growth in IFN-gamma-treated host cells; active compounds read low; activity change, negative = inhibition, % (test concentration not listed); hit rate 3.8% among 69,000; AID 1259416; in the data active = activity change below about -70%, passing the limit was not always enough;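 note: host cells are HeLa cells infected with Toxoplasma gondii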
# An asterisk follows results filed as active; i = inactive; ! = repeats disagree. This excerpt belongs to a sample that is enriched for hits.
SMILES,Tgondii IFNg
CS(=O)(=O)N(CC(=O)N1CCCc2ccccc21)c1sc2c(c1C#N)CCCC2,-33.7
COC(=O)[C@@H]1C[C@@H](NC(=O)c2sc(C(C)C)nc2C)CN1C,11.4
C[C@@H]1CN([C@H](C)CO)S(=O)(=O)c2ccc(-c3ccncc3)cc2O[C@H]1CN(C)S(C)(=O)=O,-104.1*
O=C1CCc2cc(S(=O)(=O)N3CCc4ccccc43)cc3c2N1CCC3,0.6
CC(C)N(CCC#N)C(=O)Nc1ccc2c(c1)CCO2,-31.7
COc1ccc(Nc2nc(-c3nnc(-c4cccc(Cl)c4)o3)nc3ccccc23)c(OC)c1,317.7
CNC[C@H]1Oc2ccc(N)cc2CC(=O)N([C@H](C)CO)C[C@H]1C,-12.9
CCOc1cccc(CC(=O)N2CCc3c([nH]c4ccccc34)C2c2ccc(C)cc2)c1OCC (stereo not drawn),i
Cc1ccc(F)cc1NC(=O)c1nnn(Cc2nc(-c3ccc(OC(C)C)cc3)oc2C)c1C,149.7
Clc1cc2c(c(CSc3ccccc3C3=NCCCN3)c1)OCOC2,37.8
CC(C)n1ccnc1-c1cc(NCc2ccccn2)nc2[nH]ccc12,-19.3
O=C(CN1CCCC1Cn1cccn1)Nc1ccnn1C1CCCC1 (stereo not drawn),1.4
Cc1c(C(=O)NCCCN2CCCCC2)oc2ccc3c(c12)C(O)CC1(CCCCC1)O3 (stereo not drawn),-67.2
Cc1nnc(Sc2nc(Sc3nnc(C)s3)nc(N3CCCCC3)n2)s1,-84.2*
Cc1cc(C)c(S(=O)(=O)NCCCn2ccnc2)c(C)c1,-35.8
CN(Cc1nc2c(s1)CCCC2)C(=O)c1cn(CC2CCCNC2)nn1 (stereo not drawn),-47.9
C[C@]12CC[C@@H]3c4ccc(O)cc4CC[C@H]3[C@@H]1C[C@@H](O)[C@@H]2O,16.6
CC(=O)N1CCn2c(COCc3ccccn3)cnc2C1C (stereo not drawn),0.3
CC(=O)NCC(=O)N1CCC2(CC1)CC(c1ccccc1)C(=O)N2 (stereo not drawn),-38.8
COC1(C)CC2C(CC1OC(=O)c1cc([N+](=O)[O-])cc([N+](=O)[O-])c1)C2(C)C (stereo not drawn),-15.1
OC(CSc1nc(-c2ccccc2)n(-c2ccccc2)n1)C(F)(F)F (stereo not drawn),-10.4
Cc1ccc(NC(=O)c2c(O)c3ccccc3n(-c3ccccc3)c2=O)c(C)c1,-11.1
Cc1ccc(C2=NC3(CCN(Cc4cccc(F)c4)CC3)NC2=O)cc1C,-30.2
C[C@@H]1CN([C@@H](C)CO)C(=O)CCCn2nncc2CO[C@H]1CN(C)C(=O)c1ccc(N2CCN(C)CC2)cc1,-87.0*
O=S(=O)(c1ccc(F)cc1)N1CCCCN2[C@@H](CO)[C@H](c3ccc(-c4cncnc4)cc3)[C@@H]2C1,2.6
SMILES,Tgondii IFNg
O=c1[nH]ccc2c1c(=O)[nH]c1ccccc12,-99.9*
COCCN1CCC2(CC1)CC(NCc1ccc(C)s1)c1ccccc12 (stereo not drawn),-3.5
Cc1ccc(CNc2nc(Cn3c(C)nc4ccccc4c3=O)cc(=O)[nH]2)cc1,8.0
c1cc(CN2CCCCC2)cc(OCCCNc2nc3ccccc3s2)c1,9.6
CSc1nc2ccc(NC(=O)c3ccc4snnc4c3)cc2s1,-33.7
COc1ccc2c3c(n(C)c2c1)[C@@H](CO)N(Cc1nccs1)CC31CCN(C(=O)CN(C)C)CC1,4.6
CCOC(=O)c1cnc(Nc2nc(C)c3cc(OC)ccc3n2)nc1C,39.6
O=C(Nc1ccc2c(c1)CN(Cc1ccccc1)C2)c1nc2ncccn2n1,-77.5*
O=C(NNc1nc2cc(F)ccc2n2cccc12)c1cnccn1,-81.2*
COc1ccc(-n2c(-c3ccccc3)cnc2SCC(=O)Nc2cc(C)cc(C)c2)cc1,-98.3*
CCc1ccccc1NC(=O)c1nc(Nc2ccc(C)cc2)c2ccccc2n1,-86.1*
Cc1cccc(-c2ccc([C@H]3[C@@H](CO)N4CCCCN(S(=O)(=O)c5ccccc5F)C[C@H]34)cc2)c1,-79.9*
O=C(CSc1nc(-c2ccccc2)cs1)c1cc2ccccc2oc1=O,71.3
O=C(C[C@H]1CC[C@@H]2[C@H](COC[C@@H](O)CN2CC2CCOCC2)O1)NCc1ccc(Cl)cc1,-36.0
COc1ccc(-c2csc(NC(=O)c3ccc(-n4cccn4)nc3)n2)c(OC)c1,17.0
Cc1oc(-c2ccccc2)nc1CN1C(=O)CSc2ccc(S(=O)(=O)N3CCCCCC3)cc21,-95.2*
COc1ccc(OC)c(CNc2nc(-c3nnc(-c4cccc(Cl)c4)o3)nc3ccccc23)c1,-102.8*
O=c1cc(-c2ccc(O)cc2)oc2cc(O)cc(O)c12,53.1
COc1ccc(C(=O)NCCc2csc(-c3ccc(C(F)(F)F)cc3)n2)cc1,442.0

# Screening results as filed in PubChem BioAssay.
